C diff growth – blocks growth of Clostridium difficile; Clostridium difficile clinical isolate growth, OD600, 24 h; hits give low values; growth activity, negative = inhibition, % at 16 µg/mL (by protocol); hit rate 0.25% among 86,000; AID 1259249;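 active = mean growth activity at or below -80% and every replicate also at or below -80%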
Pf Dd2 growth – P. falciparum Dd2 growth inhibition | SYBR Green, 72 h; hits give low values | activity change, % at 10 µM | hit rate 2.3% among 94,000; in the data active = activity change below about -80%
T cruzi growth – blocks T. cruzi growth in NIH3T3 culture; hit rate 5.9% among 77,000; T. cruzi beta-gal in NIH3T3, GalScreen luminescence, 90 h; inhibition, % at 8.34 µM;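 active = mean inhibition above about 93%, with at least 55% of replicates each passing it, limit read from the data, passing the limit was not always enough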
Large screens that a line does not name were inactive. An excerpt weighted towards active compounds, which were near 6.7% of everything screened.

COCC(=O)N[C@H]1C=C[C@@H](CC(=O)NCc2ccc(Cl)cc2)O[C@H]1CO	none (no result: C diff growth)
C[C@H]1CCCCO[C@H](CN(C)C(=O)Nc2ccc(F)cc2)[C@@H](C)CN([C@@H](C)CO)C(=O)c2cc(NC(=O)C3CCCCC3)ccc2O1	Pf Dd2 growth -85.7
CCCC#Cc1ccc([C@@H]2[C@H](CO)N3CCCCN(Cc4cncnc4)C[C@@H]23)cc1	none
C[C@@H]1CCCCO[C@@H](CN(C)S(=O)(=O)c2ccccc2)[C@@H](C)CN([C@H](C)CO)C(=O)c2cc(NC(=O)Nc3ccc4c(c3)OCO4)ccc2O1	none
CC(C)CC#Cc1ccc2c(c1)O[C@@H](CN(C)C(=O)C1CC1)[C@@H](C)CN([C@@H](C)CO)S2(=O)=O	none (no result: C diff growth)
O=C(C[C@H]1CC[C@H]2[C@@H](COC[C@@H](O)CN2Cc2cccc(C(F)(F)F)c2)O1)NCc1ccccc1	none
C[C@H]1CCCCO[C@H](CN(C)C(=O)Nc2ccc(C(F)(F)F)cc2)[C@@H](C)CN([C@@H](C)CO)C(=O)c2cc(NC(=O)C3CCCCC3)ccc2O1	Pf Dd2 growth -84.4
C[C@@H]1CN([C@@H](C)CO)S(=O)(=O)c2ccc(C#Cc3ccccc3)cc2O[C@H]1CN(C)C(=O)C1CC1	Pf Dd2 growth -89.3
C[C@@H]1CN([C@H](C)CO)S(=O)(=O)c2ccc(-c3cncnc3)cc2O[C@@H]1CN(C)Cc1cncnc1	none
C[C@H]1CN([C@@H](C)CO)C(=O)CCCn2cc(nn2)CO[C@@H]1CN(C)C(=O)c1ccc(N2CCN(C)CC2)cc1	none
C[C@H](NC(=O)C[C@@H]1C[C@@H]2c3cc(NS(C)(=O)=O)ccc3O[C@@H]2[C@H](CO)O1)c1ccccc1	none (no result: T cruzi growth)
CO[C@H]1CN(C)C(=O)c2ccc(NC(=O)C3CC3)cc2OC[C@@H](C)N(Cc2cncnc2)C[C@H]1C	none (no result: C diff growth, Pf Dd2 growth)
C[C@H]1CCCCO[C@H](CN(C)C(=O)Nc2ccc3c(c2)OCO3)[C@@H](C)CN([C@@H](C)CO)C(=O)c2cc(NC(=O)C3CCCCC3)ccc2O1	Pf Dd2 growth -88.8
CCCC(=O)Nc1ccc2c(c1)C(=O)N(C)[C@H]1CC[C@H](CC(=O)O)O[C@H]1CO2	none
O=C(C1CC1)N1CCCCN2[C@H](CO)[C@@H](c3ccc(-c4cccc(F)c4)cc3)[C@@H]2C1	none
C[C@@H]1CN([C@@H](C)CO)C(=O)c2cc(NC(=O)CCCN(C)C)ccc2O[C@@H](C)CCCCO[C@H]1CN(C)Cc1ccc(C(F)(F)F)cc1	Pf Dd2 growth -84
C[C@@H]1CN([C@@H](C)CO)C(=O)c2cc(NS(=O)(=O)c3ccc(Cl)cc3)ccc2O[C@H]1CN(C)Cc1ccc(C(=O)Nc2ccccc2N)cc1	none
COc1ccc(NC(=O)N(C)C[C@H]2Oc3c(NC(=O)CCCCCC(=O)Nc4ccccc4N)cccc3C(=O)N([C@@H](C)CO)C[C@H]2C)cc1	Pf Dd2 growth -88.6 (no result: T cruzi growth)
CCC(=O)N1C[C@@H](C)[C@@H](OC)CN(C)C(=O)c2cc(NC(=O)c3ccccc3)ccc2OC[C@@H]1C	none (no result: C diff growth)
C[C@H](O)C#Cc1ccc2c(c1)O[C@@H](CN(C)C(=O)C1CC1)[C@H](C)CN([C@@H](C)CO)S2(=O)=O	none (no result: C diff growth)
C[C@@H]1CCCCO[C@H](CN(C)Cc2ccccc2)[C@@H](C)CN([C@H](C)CO)C(=O)c2cc(NC(=O)NC3CCCCC3)ccc2O1	none
COc1ccc(-c2ccc3c(c2)O[C@H](CN(C)Cc2cccnc2)[C@H](C)CN([C@H](C)CO)S3(=O)=O)cc1	none (no result: T cruzi growth)
CC(=O)N[C@@H]1CC[C@H](CCNC(=O)Nc2ccc(C(F)(F)F)cc2)O[C@H]1CO	C diff growth -94
COCC#Cc1cnc2c(c1)C(=O)N([C@H](C)CO)C[C@@H](C)[C@H](CN(C)C(=O)c1cccnc1)O2	none
COc1ccc(NC(=O)N(C)C[C@@H]2OCCCC[C@@H](C)Oc3ccc(NS(=O)(=O)c4ccc(Cl)cc4)cc3C(=O)N([C@@H](C)CO)C[C@H]2C)cc1	none
COc1cc(CN2CC3(CN(C(C)=O)C3)c3c([nH]c4cc(OC)ccc34)[C@@H]2CO)cc(OC)c1	none (no result: C diff growth, T cruzi growth)
C[C@H]1CN([C@@H](C)CO)C(=O)c2cc(C#CC3CCCCC3)cnc2O[C@@H]1CN(C)C	none
COc1ccc(S(=O)(=O)N(C)C[C@@H]2Oc3cc(C4=CCCC4)ccc3S(=O)(=O)N([C@H](C)CO)C[C@H]2C)cc1	none
C[C@H]1CN([C@@H](C)CO)C(=O)c2cc(NC(=O)Nc3cccc4ccccc34)ccc2O[C@H]1CN(C)C(=O)Nc1ccc(C(F)(F)F)cc1	Pf Dd2 growth -91
C[C@@H]1CCCCO[C@H](CN(C)C(=O)Nc2ccc(C(F)(F)F)cc2)[C@@H](C)CN([C@H](C)CO)C(=O)c2cc(NC(=O)C3CCCCC3)ccc2O1	Pf Dd2 growth -83.7
C[C@@H]1CCCCO[C@H](CN(C)C(=O)Nc2ccc(C(F)(F)F)cc2)[C@@H](C)CN([C@@H](C)CO)C(=O)c2cc(NC(=O)C3CCCCC3)ccc2O1	Pf Dd2 growth -84.8
C/C=C/c1ccc2c(c1)O[C@H](CN(C)C(=O)CC)[C@H](C)CN([C@H](C)CO)S2(=O)=O	none
Cc1ccc(S(=O)(=O)N(C)C[C@@H]2OCCCC[C@@H](C)Oc3ccc(NC(=O)Nc4ccccc4)cc3C(=O)N([C@H](C)CO)C[C@@H]2C)cc1	Pf Dd2 growth -86
C[C@@H]1CN([C@@H](C)CO)C(=O)c2cccc(NC(=O)C3CC3)c2O[C@@H]1CN(C)C(=O)Nc1ccc(C(F)(F)F)cc1	Pf Dd2 growth -89
COc1cccc(-c2cn(CC[C@H]3CC[C@@H](NC(=O)CC4CC4)[C@@H](CO)O3)nn2)c1	none
C[C@@H]1CCCCO[C@H](CN(C)CC2CC2)[C@H](C)CN([C@@H](C)CO)C(=O)c2cc(NC(=O)c3ccccc3)ccc2O1	Pf Dd2 growth -84
O=C(C[C@H]1CC[C@@H](NS(=O)(=O)c2ccc(F)cc2)[C@@H](CO)O1)NCc1ccccc1F	none (no result: T cruzi growth)
C[C@@H]1CCCCO[C@H](CN(C)Cc2ccc(C(F)(F)F)cc2)[C@@H](C)CN([C@@H](C)CO)C(=O)c2cc(NC(=O)CCCN(C)C)ccc2O1	Pf Dd2 growth -88
C[C@H](CO)N1C[C@H](C)[C@@H](CN(C)C(=O)Nc2ccc(C(F)(F)F)cc2)Oc2c(NC(=O)CCCCCC(=O)Nc3ccccc3N)cccc2C1=O	Pf Dd2 growth -83.5 (no result: T cruzi growth)
CN(C)CC(=O)N[C@@H]1CC[C@@H](CCNC(=O)Nc2ccc(C(F)(F)F)cc2)O[C@H]1CO	C diff growth -89
C[C@@H]1CN([C@H](C)CO)C(=O)c2cc(N(C)C)ccc2O[C@@H](C)CCCCO[C@H]1CN(C)S(=O)(=O)c1ccccc1	none
C/C=C/c1ccc([C@H]2[C@H]3CN(C(=O)Nc4ccc(OC)cc4)CCCCN3[C@H]2CO)cc1	none
CN(C)C(=O)C[C@H]1CC[C@H]2[C@@H](COc3ccc(NC(=O)Nc4cccc(Cl)c4)cc3C(=O)N2C)O1	none
OC[C@H]1[C@@H](c2ccc(C#Cc3ccccc3)cc2)[C@H]2CN(Cc3cncnc3)CCCCN21	none
COc1ccc(NC(=O)Nc2ccc3c(c2)C(=O)N([C@H](C)CO)C[C@H](C)[C@@H](CN(C)C(=O)Nc2cccc4ccccc24)OCCCC[C@@H](C)O3)cc1	none

Screening data as filed in PubChem.
